Measurements published in PubChem BioAssay (Tox21).
Records with an inconclusive call do not appear. The source made the active and inactive calls. Unless noted, the call rests on the fitted dose curve; in most records, active means well fitted curve in the direction sought with a large enough effect in the repeat runs; inconclusive means weak or mixed curves; inactive means no such curve, though single readings can be large; an effect the other way counts as inactive or inconclusive.

Experiments:
[1] = qHTS assay for small molecule agonists of the p53 signaling pathway (AID 651631; calls by dose curve; further: nearly all actives have a fitted effect of over 15% in size; further: potency means the concentration at half of the fitted maximal effect)
Summary of the method: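 HCT-116 cells carrying a stable p53 response element–beta-lactamase reporter were plated, rested 5 h at 37 °C, then exposed to compound in DMSO for 16 h at 37 °C; reporter activity was read as FRET substrate fluorescence after 2 h at room temperature.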

[2] = qHTS assay for small molecules that induce genotoxicity in human embryonic kidney cells expressing luciferase-tagged ATAD5 (AID 651632); further: nearly all actives have a fitted effect of over 15% in size; further: potency means the concentration at half of the fitted maximal effect
Summary of the method: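 Increased luciferase signal from ATAD5-tagged reporter cells indicates DNA-damage-driven ATAD5 induction. HEK293T cells are treated for 16 hr at 37C before detection with Amplite.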

[3] = qHTS assay for small molecule agonists of the p53 signaling pathway - cell viability (AID 651633; calls by dose curve; further: nearly all actives have a fitted effect of over 30% in size; further: potency means the concentration at half of the fitted maximal effect)
Summary of the method: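 Viability counter-read: CellTiter-Glo luminescence (30 min, room temperature) in the same p53RE-bla plates. These plates had been exposed to compounds for 16 h at 37 C.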

[4] = qHTS assay for small molecules that induce genotoxicity in human embryonic kidney cells expressing luciferase-tagged ATAD5 - cell viability (AID 651634; calls by dose curve; further: nearly all actives have a fitted effect of over 25% in size; further: potency means the concentration at half of the fitted maximal effect)
Summary of the method: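 Cytotoxicity counterscreen in HEK293T cells bearing an ATAD5-luciferase reporter: live-cell protease activity measured by CellTiter-Fluor fluorescence after 15.5 hr compound exposure.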

[5] = qHTS assay for small molecule disruptors of the mitochondrial membrane potential - cell viability (AID 720634; calls by dose curve; further: nearly all actives have a fitted effect of over 20% in size; further: potency means the concentration at half of the fitted maximal effect;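 on activity change, negative = cytotoxicity: human HepG2 liver cancer cells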)
Summary of the method: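 After overnight attachment at 37 C, HepG2 cells received compound or DMSO vehicle for 1 hr. Viability is then taken from ATP-driven luminescence following a 30 min room-temperature CellTiter-Glo step.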

[6] = qHTS assay for small molecule disruptors of the mitochondrial membrane potential (AID 720635); further: potency means the concentration at half of the fitted maximal effect
Summary of the method: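 Mitochondrial membrane potential tracked with Mito-MPS dye, red aggregates (ex 540/em 590 nm) against green monomers (ex 490/em 535 nm). Compound treatment 1 hr at 37C, dye 30 min in HepG2.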

[7] = qHTS assay to test for compound auto fluorescence at 590 nm (red) in HepG2 cells (AID 720674)
Summary of the method: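 1 hr compound incubation on HepG2 cells, 37 C, 5% CO2; plate read ex 540 nm / em 590 nm; intensities reported as Rose Bengal sodium equivalents.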

[8] = qHTS assay to test for compound auto fluorescence at 535 nm (green) in HepG2 cells (AID 720675)
[9] = qHTS assay to test for compound auto fluorescence at 590 nm (red) in HEK293 cells (AID 720679)
Summary of the method: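 Autofluorescence equivalency to Rose Bengal sodium, 540/590nm, in HEK293 cells exposed overnight to 23 nL compound per well.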

[10] = qHTS assay to test for compound auto fluorescence at 535 nm (green) in HEK293 cells (AID 720680)
[11] = qHTS assay to test for compound auto fluorescence at 460 nm (blue) in HEK293 cell free culture (AID 720681)
Summary of the method: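 Blue fluorescence (Ex 405/Em 460 nm, triamterene-equivalent) was read immediately after pin transfer of compound or DMSO into medium (DMEM, 10% FBS) without cells.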

[12] = qHTS assay to test for compound auto fluorescence at 535 nm (green) in HEK293 cell free culture (AID 720682)
Summary of the method: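 Read-out: 485/535 nm fluorescence intensity, calibrated against fluorescein. Medium only (DMEM + 10% FBS, no cells); test compound or DMSO vehicle added by pintool before plate reading.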

[13] = qHTS assay to test for compound auto fluorescence at 590 nm (red) in HEK293 cell free culture (AID 720683)
Summary of the method: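 Red-channel autofluorescence of compounds in culture medium (DMEM, 10% FBS), no cells, measured at 540/590 nm. Rose Bengal sodium is the reference fluorophore for equivalence.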

[14] = qHTS assay to test for compound auto fluorescence at 590 nm (red) in HepG2 cell free culture (AID 720684)
Summary of the method: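 Steps: dispense MEM/10% FBS medium, no cells; pin compound or DMSO vehicle; read red channel, Ex/Em 540/590 nm. Output given as Rose Bengal sodium equivalents.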

[15] = qHTS assay to test for compound auto fluorescence at 460 nm (blue) in HepG2 cell free culture (AID 720685)
Summary of the method: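 Compound (23 nL) or DMSO pinned into cell-free MEM with 10% FBS; blue fluorescence read at 405/460 nm excitation/emission, expressed as auto-fluorescence equivalency to triamterene.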

[16] = qHTS assay to test for compound auto fluorescence at 535 nm (green) in HepG2 cell free culture (AID 720686)
[17] = qHTS assay to test for compound auto fluorescence at 460 nm (blue) in HepG2 cells (AID 720687)
Summary of the method: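 Blue-channel autofluorescence (Ex/Em 405/460 nm, triamterene-equivalent) was measured after 1 hr compound exposure at 37 C, 5% CO2. Cells were HepG2, plated overnight at 37 C in MEM plus 10% FBS.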

[18] = biological target: Glucocorticoid receptor (Homo sapiens) (UniProt P04150); assay: qHTS assay to identify small molecule agonists of the glucocorticoid receptor (GR) signaling pathway (AID 720691; active means well fitted activation curve with a large enough effect in the signal ratio in the repeat runs, not every such curve was filed as active; the % refers to the signal ratio); settings: GR-bla HeLa, beta-lactamase reporter ratio, 18 h; activation: at 62.4 µM (top of the series)
Sequence of Glucocorticoid receptor (Homo sapiens) (P04150 whole entry, looked up): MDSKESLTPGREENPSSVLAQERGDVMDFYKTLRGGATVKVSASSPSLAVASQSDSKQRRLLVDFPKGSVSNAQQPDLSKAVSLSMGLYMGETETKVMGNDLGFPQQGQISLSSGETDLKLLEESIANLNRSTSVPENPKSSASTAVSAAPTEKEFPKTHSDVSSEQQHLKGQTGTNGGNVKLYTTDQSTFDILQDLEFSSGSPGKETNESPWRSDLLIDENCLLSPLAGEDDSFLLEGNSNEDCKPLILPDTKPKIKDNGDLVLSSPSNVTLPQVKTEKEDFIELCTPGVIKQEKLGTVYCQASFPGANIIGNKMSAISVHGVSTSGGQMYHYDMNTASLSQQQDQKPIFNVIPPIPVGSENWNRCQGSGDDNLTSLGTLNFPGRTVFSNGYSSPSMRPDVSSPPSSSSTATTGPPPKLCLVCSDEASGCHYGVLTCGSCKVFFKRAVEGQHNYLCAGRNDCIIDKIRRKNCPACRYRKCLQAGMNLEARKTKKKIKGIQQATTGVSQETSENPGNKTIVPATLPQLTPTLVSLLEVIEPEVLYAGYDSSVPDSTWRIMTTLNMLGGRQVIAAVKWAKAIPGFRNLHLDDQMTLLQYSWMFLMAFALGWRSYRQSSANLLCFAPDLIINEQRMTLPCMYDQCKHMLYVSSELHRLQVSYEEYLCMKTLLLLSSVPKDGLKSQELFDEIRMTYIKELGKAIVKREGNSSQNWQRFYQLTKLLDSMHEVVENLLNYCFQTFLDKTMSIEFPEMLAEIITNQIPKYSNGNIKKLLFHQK
Summary of the method: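 Agonist mode in a HeLa line carrying a GRE-controlled beta-lactamase reporter. Compounds act for 18 h at 37 C before a 2 h room-temperature FRET substrate step and fluorescence reading.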

[19] = biological target: Glucocorticoid receptor (Homo sapiens) (UniProt P04150); assay: qHTS assay to identify small molecule antagonists of the glucocorticoid receptor (GR) signaling pathway (AID 720692; active means well fitted inhibition curve with a large enough effect in the signal ratio in the repeat runs, not every such curve was filed as active; the % refers to the signal ratio)
Summary of the method: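 Cells plated, rested 4 h at 37 C/5% CO2; compounds in DMSO pin-transferred; dexamethasone added to 5 nM final; 18 h at 37 C; B/G FRET substrate added, 2 h room temperature; fluorescence measured.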

[20] = qHTS assay to test for compound auto fluorescence at 460 nm (blue) in HEK293 cells (AID 720678)
Summary of the method: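 Auto fluorescence in the blue band was quantified as triamterene equivalency. HEK293 cells were seeded at 2,000/well, dosed after a 4-5 hr attachment, and kept overnight at 37C before the 405/460 nm reading.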
On the % scale 0 is the no-effect control and ±100 the full control effect.

O=P(Cl)(Cl)Cl
inactive: Potency [1] | Potency [2] | Potency [3] | Potency [4] | Potency [5] | Potency [6] | outcome [7] | Potency [8] | outcome [9] | outcome [10] | Potency [11] | outcome [12] | outcome [13] | outcome [14] | Potency [15] | Potency [16] | Potency [17] | Potency [18] | Potency [19]

C[N+]1(C)[C@@H]2CC[C@H]1CC(OC(=O)C(CO)c1ccccc1)C2 (some centres undefined)
inactive: Potency [1] | Potency [2] | Potency [3] | Potency [4] | Potency [6] | outcome [7] | Potency [8] | Potency [20] | outcome [9] | outcome [10] | Potency [11] | outcome [12] | outcome [13] | outcome [14] | Potency [15] | Potency [16] | Potency [17] | Potency [18] | Potency [19]

CCOP(=O)(OCC)Oc1cc(C)nc(C(C)C)n1
inactive: Potency [1] | Potency [2] | Potency [3] | Potency [4] | Potency [5] | Potency [6] | outcome [7] | Potency [8] | Potency [20] | outcome [10] | Potency [11] | outcome [12] | outcome [13] | outcome [14] | Potency [15] | Potency [16] | Potency [17] | Potency [18]

N#CCCl
inactive: Potency [1] | Potency [2] | Potency [3] | Potency [4] | Potency [6] | Potency [8] | Potency [20] | outcome [9] | outcome [10] | Potency [11] | outcome [12] | outcome [13] | outcome [14] | Potency [15] | Potency [16] | Potency [17]

C#CC1(O)CCCCC1
inactive: Potency [1] | Potency [2] | Potency [3] | Potency [4] | Potency [5] | outcome [7] | Potency [8] | Potency [20] | outcome [9] | outcome [10] | Potency [11] | outcome [13] | outcome [14] | Potency [15] | Potency [16] | Potency [17]

CCCCC/C=C\C/C=C\C/C=C\C/C=C\CCCC(=O)NCC(=O)O
inactive: activation [1] -5.49% [at 8.3 µM] | activation [2] -2.3% [at 8.08 µM] | activity change, negative = cytotoxicity [3] -17.5% [at 8.08 µM] | activity, negative = cytotoxicity [4] 5.25% [at 8.08 µM] | activity change, negative = cytotoxicity [5] -7.39% [at 8.08 µM] | fluorescence, relative to Rose Bengal [7] -0.484% [at 3.72 µM] | fluorescence, % of fluorescein control [8] 0.165% [at 3.72 µM] | fluorescence, % of triamterene [20] -0.0359% [at 3.72 µM] | fluorescence, % of fluorescent control [9] 0.123% [at 3.72 µM] | fluorescence, % of fluorescein [10] -0.212% [at 3.72 µM] | fluorescence, % of fluorescent control [11] -0.0427% [at 3.72 µM] | activity change [12] 0.0424% [at 3.72 µM] | fluorescence, % of fluorescent control [13] 0.173% [at 3.72 µM] | fluorescence, % of Rose Bengal [14] 0.0912% [at 3.72 µM] | fluorescence, % of fluorescent control [15] -0.0542% [at 3.72 µM] | fluorescence, % of fluorescein control [16] 0.0024% [at 3.72 µM] | fluorescence, % of fluorescent control [17] -0.108% [at 3.72 µM] | activation [18] 0.54% [at 6.9 µM] | activity change, negative = inhibition [19] 22.5% [at 7.04 µM]

Nc1nc(N)nc(Cl)n1
inactive: Potency [1] | Potency [2] | Potency [3] | Potency [4] | Potency [5] | Potency [6] | outcome [7] | Potency [8] | Potency [20] | outcome [9] | outcome [10] | Potency [11] | outcome [12] | outcome [13] | outcome [14] | Potency [15] | Potency [16] | Potency [17] | Potency [18] | Potency [19]

Cc1nn(-c2cc(NS(C)(=O)=O)c(Cl)cc2Cl)c(=O)n1C(F)F
inactive: Potency [1] | Potency [2] | Potency [3] | Potency [4] | outcome [7] | Potency [8] | Potency [20] | outcome [9] | outcome [10] | Potency [11] | outcome [12] | outcome [13] | outcome [14] | Potency [15] | Potency [16] | Potency [17]

[Cl][Hg][c]1ccccc1
active: Potency [1] 6.11 µM | Potency [3] 1.93 µM | Potency [4] 19.3 µM | Potency [6] 6.11 µM
inactive: Potency [2] | outcome [7] | Potency [8] | Potency [20] | outcome [9] | outcome [10] | Potency [11] | outcome [12] | outcome [13] | outcome [14] | Potency [15] | Potency [16] | Potency [17]

C[C@H]1[C@H](c2ccc(Cl)cc2)SC(=O)N1C(=O)NC1CCCCC1
active: Potency [6] 15.4 µM
inactive: Potency [1] | Potency [2] | Potency [3] | Potency [4] | outcome [7] | Potency [8] | Potency [20] | outcome [10] | Potency [11] | outcome [12] | outcome [13] | outcome [14] | Potency [15] | Potency [16] | Potency [17] | Potency [18]

COC(=O)N(OC)c1ccccc1COc1ccn(-c2ccc(Cl)cc2)n1
inactive: Potency [2] | Potency [3] | Potency [4] | outcome [7] | Potency [8] | Potency [20] | outcome [9] | outcome [10] | Potency [11] | outcome [13] | outcome [14] | Potency [15] | Potency [16] | Potency [17]
active: Potency [1] 1.72 µM | Potency [6] 4.86 µM

CC(O)C(=O)[O][Hg][c]1ccccc1 (centres undefined)
inactive: outcome [7] | Potency [8] | Potency [20] | outcome [10] | Potency [11] | outcome [12] | outcome [13] | outcome [14] | Potency [15] | Potency [16] | Potency [17]
active: Potency [1] 0.545 µM | Potency [2] 0.0969 µM | Potency [3] 0.217 µM | Potency [4] 0.969 µM | Potency [5] 5.45 µM | Potency [6] 2.73 µM

CSC1=N[C@@](C)(c2ccccc2)C(=O)N1Nc1ccccc1
active: Potency [6] 61.1 µM
inactive: Potency [1] | Potency [2] | Potency [3] | Potency [4] | outcome [7] | Potency [8] | Potency [20] | outcome [9] | outcome [10] | Potency [11] | outcome [12] | outcome [13] | outcome [14] | Potency [15] | Potency [16] | Potency [17] | Potency [18]

C=CCBr
inactive: Potency [1] | Potency [2] | Potency [3] | Potency [4] | Potency [5] | Potency [8] | outcome [9] | outcome [10] | Potency [11] | outcome [12] | outcome [13] | outcome [14] | Potency [15] | Potency [16] | Potency [17] | Potency [18]
